Results from PubChem BioAssay (EPA / NIEHS).
Records with an inconclusive call do not appear. Activity calls are given as the source filed them. The calls were made as follows, unless noted: active = hit-call score of the fitted dose curve at least 0.9, where 1 is the maximum; inconclusive = response in the unintended direction; inactive = score below 0.9.

Columns and labels:
[1] = Tanguay_ZF_120hpf_CIRC_legacy: (Legacy) Oregon State University Tanguay Lab 120 Hour Post-fertilization zebrafish Assay for Circulatory Malformation (AID 2283651)
How it was run: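 Binary circulatory malformation call at 120 hpf by brightfield imaging of zebrafish larvae; chorion removed at 4 hpf, static exposure from 6 hpf in sealed dark plates at 28C, final DMSO 0.64%; non-mortality endpoints skipped if embryo died.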

[2] = Tanguay_ZF_120hpf_TRUN_legacy: (Legacy) Oregon State University Tanguay Lab 120 Hour Post-fertilization zebrafish Assay for Truncated Body (AID 2283655)
How it was run: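 Tropical 5D wild-type embryos, dechorionated with pronase at 4 hpf, were placed singly in wells at 6 hpf and statically exposed at 28C until 120 hpf, final DMSO 0.64%. Truncated body was scored present/absent by brightfield microscopy.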

[3] = Tanguay_ZF_120hpf_NC_legacy: (Legacy) Oregon State University Tanguay Lab 120 Hour Post-fertilization zebrafish Assay for Notochord and Tail Malformation (AID 2283656)
How it was run: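 Binary scoring of notochord distortion by brightfield microscopy; embryos dying were not scored. Wild-type Tropical 5D embryos, chorion removed, exposed singly and statically from 6 to 120 hpf, 28C, sealed, 0.64% DMSO.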

[4] = Tanguay_ZF_120hpf_ActivityScore_legacy: (Legacy) Oregon State University Tanguay Lab 120 Hour Post-fertilization zebrafish Assay Score for Activity (AID 2283742)
How it was run: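 In this whole-embryo screen, dechorionated zebrafish were exposed from 6 hpf until 120 hpf at 28C under a 0.64% DMSO vehicle. Developmental malformations and death were recorded by brightfield microscopy as binary endpoints.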

[5] = system: Thyroperoxidase (TPO), gene 54314; assay: CCTE_Simmons_AUR_rTPO: CCTE's Amplex UltraRed Assay for Thyroperoxidase (TPO) Inhibition, Simmons Lab (AID 2283662);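 also: potency for loss of signal meaning inhibition of peroxidase activity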
How it was run: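 Cell-free peroxidase activity assay using rat thyroid gland microsomes with excess H2O2 (300 uM) and 25 uM Amplex UltraRed. Compounds tested from 5 nM to 87.5 uM; fluorescence measured after 30 min at 37C, analysed relative to DMSO baseline.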

[6] = CCTE_Simmons_CellTiterGLO_HEK293T: Viability Assessment in CCTE's Assays for Thyroperoxidase (TPO) Inhibition, Simmons Lab (AID 2283665);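 as to AC50: cells exposed to compound for 24 h before readout; actives reduce ATP signal below DMSO vehicle meaning cytotoxicity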
How it was run: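 Luciferase-coupled ATP content after 24 h exposure gives viability; 8-point series from 5 nM to 87.5 uM final in 0.5% DMSO. Human HEK293T cells, 1% FBS medium, three biological replicates, dichlone positive control.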

[7] = Tanguay_ZF_120hpf_TR_legacy: (Legacy) Oregon State University Tanguay Lab 120 Hour Post-fertilization zebrafish Assay for Touch Response (AID 2283667)
How it was run: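 Readout is presence or absence of touch response in 120 hpf zebrafish larvae, assessed by brightfield observation after continuous static exposure at 28C. Final vehicle was 0.64% (vol/vol) DMSO.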

[8] = CEETOX_H295R_MTT_cell_viability: Viability Assessment in the CeeTox HT-H295R MTT Assay (AID 2283718; active = hit-call score of the fitted dose curve at least 0.9, where 1 is the maximum; inactive = score below 0.9)
How it was run: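 H295R cells prestimulated 48 h with 10 uM forskolin, then exposed 48 h to test chemical (0.1% DMSO final). Viability by MTT (0.5 mg/ml, 4 h, 37 C), absorbance 570/650 nm; percent change versus DMSO, bidirectional fit.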

[9] = STM_H9_OrnithineISnorm_perc: Stemina devTOX quickPredict H9 human embryonic stem cell (hESC)-based Assay for Ornithine (ORN) Metabolite Biomarker, Normalized (AID 2283712; active = hit-call score of the fitted dose curve at least 0.9, where 1 is the maximum; inactive = score below 0.9;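 also: ornithine released into spent medium during last day measured by mass spectrometry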)
How it was run: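 Ornithine in spent medium from the last 24 h of a 72 h exposure, deproteinised and quantified by UPLC-HRMS against an isotope-labelled internal standard, expressed relative to 0.1% DMSO. Pluripotent H9 cells; compound refreshed every 24 h.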

[10] = STM_H9_CystineISnorm_perc: Stemina devTOX quickPredict H9 human embryonic stem cell (hESC)-based Assay for Cystine (CYSS) Metabolite Biomarker, Normalized (AID 2283713; active = hit-call score of the fitted dose curve at least 0.9, where 1 is the maximum; inactive = score below 0.9)
How it was run: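 Cystine in spent media from the last 24 h of a 72 h H9 hESC exposure (daily re-dosing), measured by UPLC-HRMS. Values normalized to isotopic internal standard, then to 0.1% DMSO; viability via CellTiter-Fluor.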

[11] = STM_H9_OrnCyssISnorm_ratio: Stemina devTOX quickPredict H9 human embryonic stem cell (hESC)-based Assay for Ornithine (ORN):Cystine (CYSS) Ratio (AID 2283714)
How it was run: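 H9 hESC, 72h, q24h re-dose; last-day media → acetonitrile deproteinization → UPLC-HRMS. ORN:CYSS ratio from isotope-normalized EIC areas, vs 0.1% DMSO; MTX references on each plate.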

[12] = CCTE_Padilla_ZF_144hpf_TERATOSCORE: (Legacy) CCTE's 144 Hour Post-fertilization zebrafish Assay Teratoscore, Padilla Lab (AID 2283679; active = hit-call score of the fitted dose curve at least 0.9, where 1 is the maximum; inactive = score below 0.9;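 as to AC50: zebrafish embryos with chorions exposed by immersion from 6-8 hpf to 5 dpf with daily renewal; teratogenicity score from eye scoring of death hatching and malformations at 144 hpf; higher score means more developmental defects relative to DMSO baseline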)
How it was run: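 Larvae scored by eye at 144 hpf for death, hatching and malformations after a day in clean Hanks'. Before that, daily-renewed exposure at 80 uM (0.4% DMSO, 26C) from roughly 6-8 hpf through 5 dpf, 4 embryos per chemical.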

[13] = system: Thyroperoxidase (TPO), gene 445522; assay: CCTE_Simmons_GUA_TPO: CCTE's Guaiacol Assay for Thyroperoxidase (TPO) Inhibition, Simmons Lab (AID 2283750)
How it was run: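 Porcine thyroid microsomes (25 ug) in 200mM potassium phosphate, preincubated 30 s at 37C with compound (8 concentrations, 5 nM–87.5 uM) and 35mM guaiacol; 1mM H2O2 starts reaction. Absorbance change at 450nm over first 80 s; loss of signal versus DMSO, three replicates.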

Measured: AC50

Cc1ccc([N+](=O)[O-])cc1C
inactive: [1] | [2] | [3] | [4]

O=P1(N(CCCl)CCCl)NCCCO1 (centres undefined)
inactive: [1] | [2] | [3] | [4]

c1ccc(OP(Oc2ccccc2)Oc2ccccc2)cc1
inactive: [1] | [2] | [3] | [6] | [7] | [8] | [4]
active: [5] 8.68 µM

COCCOCCO
inactive: [1] | [2] | [3] | [7] | [9] | [10] | [11] | [4]

O=[N+]([O-])c1ccc(Cl)c(Cl)c1
inactive: [1] | [2] | [3] | [7] | [4]

Cc1cccc(N)c1
active: [5] 0.268 µM | [13] 8.25 µM
inactive: [1] | [2] | [3] | [6] | [12] | [8] | [4]

CC(Cl)(Cl)C(=O)O
inactive: [1] | [2] | [3] | [7] | [4]

ClC(Cl)c1ccccc1
inactive: [1] | [2] | [3] | [7] | [4]
active: [12] 14.7 µM

Nc1cc2c3c(c1)C(c1ccccc1)=N[C@@H](NC(=O)c1cccnc1)C(=O)N3CC2
inactive: [1] | [2] | [3] | [6] | [7] | [8] | [4] | [13]
active: [5] 23.1 µM

CCOc1ccc(C(C)(C)COCc2cccc(Oc3ccccc3)c2)cc1
inactive: [1] | [2] | [3] | [8] | [4]

Cc1ccc(O)cc1C
inactive: [1] | [2] | [3] | [7] | [4]

CSC(C)(C)C=NO
inactive: [1] | [2] | [3] | [7] | [4]

CC(Cc1ccc(OCC(=O)O)cc1)NCC(O)c1csc(C(F)(F)F)n1 (centres undefined)
inactive: [1] | [2] | [3] | [7] | [4]

CCOS(=O)(=O)OCC
inactive: [1] | [2] | [3] | [7] | [4]

CCC(C)(C)c1ccc(O)cc1
inactive: [1] | [10] | [8]
active: [2] 31.6 µM | [3] 47.9 µM | [5] 4.91 µM | [6] 28.1 µM | [7] 48.3 µM | [12] 14.2 µM | [9] 78.2 µM | [11] 40.1 µM | [4] 21.3 µM

CCCCCCCc1ccc(O)cc1
inactive: [1] | [2] | [3] | [7] | [4]
active: [5] 10.2 µM | [6] 10.1 µM | [12] 6.11 µM

CCOC(=O)c1ccccc1C(=O)OCC
inactive: [1] | [2] | [7] | [9] | [10] | [8] | [4]

CC(C)(C)c1ccc(O)cc1
active: [5] 2.73 µM | [6] 57.4 µM | [12] 57.8 µM | [4] 42.8 µM
inactive: [1] | [2] | [3] | [7]

CCNc1nc(Cl)nc(NC(C)(C)C)n1
inactive: [1] | [2] | [3] | [7] | [12] | [8] | [4]

O=C(O)C(Cl)Cl
inactive: [1] | [2] | [3] | [7] | [12] | [9] | [10] | [11] | [4]

CN(C)C(=O)Cl
inactive: [1] | [2] | [3] | [7] | [4]

CCCCN(CCCC)SN(C)C(=O)Oc1cccc2c1OC(C)(C)C2
active: [12] 6.04 µM
inactive: [1] | [2] | [3] | [7] | [4]

O=[N+]([O-])c1ccccc1
inactive: [1] | [2] | [7] | [9] | [10] | [4]

CCOP(=S)(OCC)SCSCC
active: [5] 20.5 µM | [6] 13.6 µM
inactive: [1] | [2] | [3] | [7] | [12] | [4]
